Measured values taken from PubChem BioAssay (EPA / NIEHS).
Results filed as inconclusive are left out. Calls of active or inactive are those of the source. The calls were made as follows: active = hit-call score of the fitted dose curve at least 0.9, where 1 is the maximum; inconclusive = response in the unintended direction; inactive = score below 0.9.

These compounds were tested against rat Thyrotropin Releasing Hormone Receptor (TRH), Trhr (gene 25570) (UniProt Q01717) (assay: NVS_GPCR_rTRH: NovaScreen (NVS) G Protein-Coupled Receptor Assay for rat Thyrotropin Releasing Hormone Receptor (TRH) (AID 2283329);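 also: hit means lower bound tracer signal versus DMSO baseline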).
Sequence of rat Thyrotropin Releasing Hormone Receptor (TRH), Trhr (gene 25570) (Q01717 whole entry, looked up): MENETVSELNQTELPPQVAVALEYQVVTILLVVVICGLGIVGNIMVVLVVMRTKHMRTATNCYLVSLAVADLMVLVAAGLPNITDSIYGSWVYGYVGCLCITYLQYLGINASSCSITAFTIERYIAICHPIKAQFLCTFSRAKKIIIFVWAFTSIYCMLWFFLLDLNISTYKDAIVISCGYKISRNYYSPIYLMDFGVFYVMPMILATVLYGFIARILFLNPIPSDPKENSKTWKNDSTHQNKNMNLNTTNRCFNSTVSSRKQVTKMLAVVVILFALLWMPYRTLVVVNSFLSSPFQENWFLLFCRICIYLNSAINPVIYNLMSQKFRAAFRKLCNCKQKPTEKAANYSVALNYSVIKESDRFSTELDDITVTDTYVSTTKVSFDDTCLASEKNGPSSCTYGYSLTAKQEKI
How it was run: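 Competitive radioligand binding on rat forebrain membrane preparations, with filtration and scintillation readout after 4 h. Primary testing in duplicate at 25 uM; actives confirmed in concentration-response. DMSO defined baseline.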
`CCOP(=S)(OCC)Oc1nc(Cl)n(C(C)C)n1` was tested, and the outcome was “inactive”.
In the case of `Nc1c(Cl)c(Cl)nc(C(=O)O)c1Cl`, the outcome is reported as “inactive”.
`CCOC(=O)C(C)OC(=O)c1cc(Oc2ccc(C(F)(F)F)cc2Cl)ccc1[N+](=O)[O-]` (stereo not given) was tested, and the outcome was “inactive”.
`CCCCC(O)(Cn1cncn1)c1ccc(Cl)cc1Cl` (stereo not given) was tested, and the outcome was “inactive”.

Each compound was assayed against human Peripheral-type Benzodiazepine Receptor (PBR), TSPO (gene 706) (UniProt P30536) (assay: NVS_MP_hPBR: NovaScreen (NVS) Membrane Protein Assay for human Peripheral-type Benzodiazepine Receptor (PBR) (AID 2283331);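 also: hits reduce radioligand binding relative to DMSO baseline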).
Sequence of human Peripheral-type Benzodiazepine Receptor (PBR), TSPO (gene 706) (P30536 whole entry, looked up): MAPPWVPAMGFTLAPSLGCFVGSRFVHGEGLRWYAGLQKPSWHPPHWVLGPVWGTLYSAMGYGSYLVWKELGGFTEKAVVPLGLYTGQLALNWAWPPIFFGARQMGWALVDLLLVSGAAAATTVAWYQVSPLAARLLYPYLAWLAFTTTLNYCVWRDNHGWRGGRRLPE
How it was run: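 Scintillation counts of filter-bound radioligand served as read-out after 1 h chemical dosing of human colonic membrane preparations. Activity was scored as signal loss against DMSO; initial duplicates at 25 uM, confirmatory concentration series afterward.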
In the case of `COc1ccc(-c2ccccc2)cc1NNC(=O)OC(C)C`, the AC50 is reported as 0.149 µM (active).
`COP(=S)(OC)Oc1ccc([N+](=O)[O-])c(C)c1` was tested, and the AC50 was 25 µM (active).
`COP(=S)(OC)SCn1nnc2ccccc2c1=O` was tested, and the AC50 was 17.5 µM (active).
`CCNP(=S)(OC)O/C(C)=C/C(=O)OC(C)C` (stereo not given) was tested, and the AC50 was 17.5 µM (active).
With `COC(=O)N(C(=O)N1CO[C@@]2(C(=O)OC)Cc3cc(Cl)ccc3C2=N1)c1ccc(OC(F)(F)F)cc1` the AC50 was 0.292 µM (active).
For `COCC(=O)N(c1c(C)cccc1C)C(C)C(=O)OC` (stereo not given), the outcome was “inactive”.
With `CC1(C)C(C=C(Cl)Cl)C1C(=O)OC(C#N)c1cccc(Oc2ccccc2)c1` (stereo not given) the AC50 was 14.9 µM (active).
`CC(C)Oc1cccc(NC(=O)c2ccccc2C(F)(F)F)c1` was tested, and the AC50 was 0.824 µM (active).
In the case of `OC(c1ccc(Cl)cc1)(c1ccc(Cl)cc1)C(Cl)(Cl)Cl`, the outcome is reported as “inactive”.
With `CCOP(=S)(OCC)Oc1nc(Cl)n(C(C)C)n1` the outcome was “inactive”.
In the case of `Clc1nc(Cl)nc(Nc2ccccc2Cl)n1`, the AC50 is reported as 14.9 µM (active).
In the case of `CCN(CC)c1nc(C)cc(OP(=S)(OC)OC)n1`, the AC50 is reported as 14 µM (active).
`CC(C)NC(=O)N1CC(=O)N(c2cc(Cl)cc(Cl)c2)C1=O` was tested, and the AC50 was 8.8 µM (active).
With `CCOC(=O)C(C)OC(=O)c1cc(Oc2ccc(C(F)(F)F)cc2Cl)ccc1[N+](=O)[O-]` (stereo not given) the AC50 was 8.41 µM (active).
With `Cc1nc(N(C)C)nc(OC(=O)N(C)C)c1C` the AC50 was 12.1 µM (active).
In the case of `O=C(Nc1ccccc1-c1ccc(Cl)cc1)c1cccnc1Cl`, the outcome is reported as “inactive”.
`CCCCOCN(C(=O)CCl)c1c(CC)cccc1CC` was tested, and the AC50 was 6.37 µM (active).
For `CCOP(=O)(OCC)Oc1nc(Cl)c(Cl)cc1Cl`, the AC50 was 4.32 µM (active).
For `CC(C)=CC1C(C(=O)OCc2coc(Cc3ccccc3)c2)C1(C)C` (stereo not given), the outcome was “inactive”.
In the case of `COCC(C)N(C(=O)CCl)c1c(C)csc1C` (stereo not given), the AC50 is reported as 9.66 µM (active).
With `CCCCC(O)(Cn1cncn1)c1ccc(Cl)cc1Cl` (stereo not given) the outcome was “inactive”.
